# Source: PubChem BioAssay
# Several values for one entry are separate records, joined by “and”; a condition that tells them apart may be missing. Identical values can stand only once. Inconclusive results are not listed. A structure can be active in one record and inactive in another. Activity calls are given as the source filed them. Unless noted, how the calls were made is not given here.
# Legend:
# [1] = liver-stage malaria parasite growth inhibition, primary screen, cell-based, HepG2, luciferase luminescence, HepG2 viability (AID 624349; in the data active means parasite load remaining mostly below about 12%, no sharp cut-off; inactive means mostly above about 10%;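 further: 100% = mean of DMSO negative control wells on the same plate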); settings: P. berghei liver stage in HepG2, luciferase luminescence, concentration not given here; parasite load remaining: stronger effect = lower value; viability: measured here: HepG2 viability without parasites
# [2] = system: Aerobactin synthetase IucA (Klebsiella pneumoniae); test: IucA aerobactin synthetase inhibitors, biochemical, Tocris library, absorbance (AID 1345561); settings: purified IucA enzyme assay, absorbance (OD) read-out; stronger effect = lower value;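 tested at 8 µM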;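 further: 100% = enzyme without compound and 0% = no enzyme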
# [3] = growth inhibition of DIPG glioma cells, dose response, cell-based, JHH-DIPG-1, MIPE4.0, CellTiter-Glo, qHTS (AID 1347062; cut-off not given, nearly all actives have AC50 up to about 27 µM); settings: JHH-DIPG-1 viability, CellTiter-Glo ATP luminescence
# [4] = SU-DIPG-XXV glioma cell viability, MIPE5.0 library, qHTS (AID 1347068; cut-off not given, nearly all actives have IC50 up to about 30 µM;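 on IC50: cells exposed to compound for 48 hours before viability readout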)
# [5] = sensitizers of A549 cells to miR-34 induction, primary screen, imaging, A549 dox-inducible miR-34, nuclei and caspase counts (AID 1347080;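 active means compounds whose cell count with miR-34 switched on is under 0.7 times the count with it off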); settings: A549 miR-34 inducible, Hoechst nuclei count, 48 h
# [6] = modifiers of HSF1 nuclear foci, imaging, Selleck Cancer Library (AID 1347162; in the data active means plate-normalised HSF1 focus index below about 0.46); settings: human cells, at 10 µM; SSMD: measured here: HSF1 foci SSMD mean; cell count: measured here: cell number; plate-normalised HSF1 focus index: stronger effect = lower value
# [7] = viability rescue of complex I mutant cybrids, primary screen, cell-based, galactose medium, ATP luminescence (AID 1645843;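 active means z-score of at least 1.8 in each of two replicates, scored against plate mean and spread of sample wells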;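 further: positive z means more ATP and so rescue of galactose-driven cybrid death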); settings: complex I mutant cybrid cells, 72 h, stronger effect = higher value
# [8] = circadian clock period modulators, cell-based, LOPAC library, luminescence reporter (AID 2774); settings: circadian reporter cells, at 7 µM, actives lie on both sides;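 further: values are relative to mean of DMSO wells on each plate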
# [9] = hESC survival regulators, cell-based (AID 493140); settings: human embryonic stem cell survival screen; stronger effect = higher value;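 further: cells exposed to compounds for four days before counting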
# [10] = system: Hepatitis C virus NS3 helicase; test: HCV NS3 helicase inhibitors, primary screen, biochemical, fluorescence polarization, LOPAC1280 library (AID 687035; in the data active means inhibition above about 37%); settings: Purified HCV NS3 helicase, Cy5-dT15 ssDNA binding fluorescence polarization; stronger effect = higher value; concentration not given here
# [11] = Cy5 fluorescence quenching or enhancement artefacts, artefact control for HCV NS3 helicase inhibitor project, biochemical, LOPAC1280 (AID 687037); settings: Cy5-DNA-NS3h complex fluorescence interference counterscreen
# [12] = growth inhibition of DIPG glioma cells, dose response, cell-based, SU-DIPG-XIII, MIPE4.0, CellTiter-Glo, qHTS (AID 1347061; cut-off not given, nearly all actives have AC50 up to about 37 µM;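 further: cells exposed to compound for 48 hours before readout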); settings: SU-DIPG-XIII viability, CellTiter-Glo ATP luminescence
# [13] = inhibitors of Cryptococcus chitosan production, flow cytometry, Cibacron Brilliant Red staining (AID 1347148); settings: Cryptococcus neoformans chitosan, stronger effect = lower value; at 10 µM unless noted;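 further: compound exposure lasted three days at 37 degrees C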
# [14] = phospholipid biosynthesis inhibitors in animal cells, primary screen, cell-based, LOPAC library, screen 4 (AID 1347384); settings: phospholipid biosynthesis inhibition screen, at 10 µM
# [15] = survival rescue of mitochondrial mutant cells in low glucose, primary screen, MELAS cybrids, Rieske KO mouse fibroblasts, CellTiter-Glo (AID 1508586;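 active means mean z-score across replicates of 1.96 or higher in either the MELAS or the Rieske mutant cell line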;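 further: z relative to plate mean and SD of compound and empty wells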)
# [16] = stronger effect = lower value, cell number ratio, induced over uninduced
# [17] = measured here: relative caspase fold change +Dox/-Dox
# [18] = measured here: total cells with miR-34 induction, stronger effect = lower value
# [19] = measured here: total cells without miR-34 induction
structure (smiles),measurement,setting,value
NC(=O)c1ccc(-c2nc(-c3ccc4c(c3)OCCO4)c(-c3ccccn3)[nH]2)cc1,parasite load remaining,[1],23.5% (inactive)
same,viability,[1],94.8%
same,remaining activity,[2],105% (inactive)
same,outcome,[3],inactive
same,outcome,[4],inactive
same,fold change,[5]; [16],0.947 (inactive) and 0.907 (inactive)
same,fold change,[5]; [17],1.17 and 1.19
same,cell count,[5]; [18],6010 and 7770
same,cell count,[5]; [19],6350 and 8570
same,SSMD,[6],3.6
same,cell count,[6],7030
same,plate-normalised HSF1 focus index,[6],1.22 (inactive)
same,z-score,[7],-0.34 (inactive)
O=C1c2ccccc2-c2n[nH]c3cccc1c23,period change,[8],1.23 h (active)
same,survival,[9],97.1 (inactive)
same,parasite load remaining,[1],34% (inactive)
same,viability,[1],81%
same,inhibition,[10],1% (inactive)
same,fluorescence ratio (interference),[11],1 (inactive)
same,remaining activity,[2],103% (inactive)
same,outcome,[12],inactive
same,outcome,[3],inactive
same,fold fluorescence,[13],20.5 [at 227 µM] (inactive)
same,outcome,[14],inactive
same,z-score,"[15]; MELAS cybrid survival, CellTiter-Glo 48 h, stronger effect = higher value",-0.446 (inactive)
same,z-score,"[15]; Rieske KO mouse fibroblast survival, CellTiter-Glo 72 h",-0.381
same,z-score,[7],0.03 (inactive) and 0.085 (inactive)
CCOC(=O)C(C)Oc1cccc2c(=O)n(CC(=O)Nc3ccc4c(c3)OCCO4)ccc12 (centres undefined),inhibition,[10],-3% (inactive)
same,fluorescence ratio (interference),[11],1 (inactive)
same,remaining activity,[2],96.6% (inactive)
same,outcome,[12],inactive
same,outcome,[3],inactive
same,outcome,[4],inactive
same,fold change,[5]; [16],0.916 (inactive) and 0.854 (inactive)
same,fold change,[5]; [17],0.783 and 1.31
same,cell count,[5]; [18],8970 and 6830
same,cell count,[5]; [19],9800 and 8000
same,SSMD,[6],0.942
same,cell count,[6],6920
same,plate-normalised HSF1 focus index,[6],1.06 (inactive)
same,z-score,[7],0.675 (inactive) and 0.45 (inactive)
Cc1ccccc1C(=O)c1ccc(Nc2ccc(Br)cc2N)cc1Cl,parasite load remaining,[1],40.9% (inactive)
same,viability,[1],76.7%
same,remaining activity,[2],120% (inactive)
same,outcome,[12],inactive
same,IC50,[4],23.5 µM (active)
same,fold change,[5]; [16],0.938 (inactive)
same,fold change,[5]; [17],1.33
same,cell count,[5]; [18],6770
same,cell count,[5]; [19],7220
same,z-score,[7],-0.695 (inactive)
N#C/C(=C\c1ccc(O)c(O)c1)C(=O)NCc1ccccc1,period change,[8],0.01 h (inactive)
same,survival,[9],133 (inactive)
same,parasite load remaining,[1],29.1% (inactive)
same,viability,[1],65.5%
same,inhibition,[10],0% (inactive)
same,fluorescence ratio (interference),[11],1 (inactive)
same,remaining activity,[2],113% (inactive)
same,outcome,[3],inactive
same,outcome,[4],inactive
same,fold change,[5]; [16],1.1 (inactive) and 0.928 (inactive)
same,fold change,[5]; [17],1.17 and 1.42
same,cell count,[5]; [18],2450 and 8410
same,cell count,[5]; [19],2230 and 9060
same,fold fluorescence,[13],6.89 [at 169.9 µM] (inactive)
same,z-score,[7],-0.425 (inactive)
CN(C)c1ccc(/C=C2\C(=O)Nc3ccccc32)cc1,period change,[8],-0.18 h (inactive)
same,survival,[9],85.4 (inactive)
same,inhibition,[10],-2% (inactive)
same,fluorescence ratio (interference),[11],0.9 (inactive)
same,remaining activity,[2],109% (inactive)
same,fold change,[5]; [16],1.15 (inactive) and 1.05 (inactive) and 0.834 (inactive)
same,fold change,[5]; [17],1.24 and 1.39 and 0.903
same,cell count,[5]; [18],7000 and 1360 and 6590
same,cell count,[5]; [19],6070 and 1300 and 7900
same,fold fluorescence,[13],5.59 [at 189.2 µM] (inactive)
same,outcome,[14],inactive
same,z-score,[7],3.25 (active) and 0.195 (inactive)
CCN(CC)CCCCNc1ncc2cc(-c3c(Cl)cccc3Cl)c(NC(=O)NC(C)(C)C)nc2n1,remaining activity,[2],131% (inactive)
same,fold change,[5]; [16],0.841 (inactive) and 1.42 (inactive)
same,fold change,[5]; [17],1.06 and 1.08
same,cell count,[5]; [18],938 and 569
same,cell count,[5]; [19],1110 and 401
same,outcome,[14],inactive
same,z-score,[7],-0.7 (inactive) and -1 (inactive)
O=S(=O)(c1cccc2c(Cl)cccc12)N1CCCNCC1,period change,[8],0.09 h (inactive)
same,survival,[9],62 (inactive)
same,inhibition,[10],-2% (inactive)
same,fluorescence ratio (interference),[11],1 (inactive)
same,remaining activity,[2],97.3% (inactive)
same,fold change,[5]; [16],1.19 (inactive) and 0.923 (inactive) and 0.938 (inactive)
same,fold change,[5]; [17],1.59 and 1.07 and 1
same,cell count,[5]; [18],6430 and 3010 and 7700
same,cell count,[5]; [19],5390 and 3260 and 8210
same,fold fluorescence,[13],11.9 [at 153.9 µM] (inactive)
same,outcome,[14],inactive
same,z-score,[7],-0.995 (inactive) and -0.78 (inactive)
CC(N)=NCc1cccc(CN)c1,period change,[8],-0.015 h (inactive)
same,remaining activity,[2],107% (inactive)
same,fold change,[5]; [16],1.05 (inactive) and 0.837 (inactive)
same,fold change,[5]; [17],1.01 and 0.692
same,cell count,[5]; [18],6210 and 7850
same,cell count,[5]; [19],5900 and 9380
same,fold fluorescence,[13],3.53 [at 282.1 µM] (inactive)
same,z-score,[7],0 (inactive)
CC(C)(C)c1ccc(S(=O)(=O)/C=C/C#N)cc1,period change,[8],-0.05 h (inactive)
same,inhibition,[10],-4% (inactive)
same,fluorescence ratio (interference),[11],0.9 (inactive)
same,remaining activity,[2],114% (inactive)
same,fold change,[5]; [16],0.996 (inactive) and 0.965 (inactive)
same,fold change,[5]; [17],0.975 and 1.39
same,cell count,[5]; [18],4040 and 1980
same,cell count,[5]; [19],4060 and 2060
same,SSMD,[6],-5.26
same,cell count,[6],6870
same,plate-normalised HSF1 focus index,[6],0.733 (inactive)
same,outcome,[14],inactive
same,z-score,[7],-1.5 (inactive) and -1.04 (inactive)
Clc1cccc(Nc2nnc(-c3ccccc3)c3ccccc23)c1,remaining activity,[2],100% (inactive)
same,fold change,[5]; [16],0.991 (inactive) and 0.925 (inactive)
same,fold change,[5]; [17],0.939 and 0.863
same,cell count,[5]; [18],1790 and 6180
same,cell count,[5]; [19],1810 and 6680
same,fold fluorescence,[13],8.57 [at 150.7 µM] (inactive)
same,z-score,[7],-1.22 (inactive)
Cc1nc2c(OCc3ccccc3)cccn2c1CC#N,period change,[8],-0.02 h (inactive)
same,inhibition,[10],1% (inactive)
same,fluorescence ratio (interference),[11],1 (inactive)
same,remaining activity,[2],113% (inactive)
same,fold change,[5]; [16],1.04 (inactive) and 0.99 (inactive)
same,fold change,[5]; [17],1.18 and 1.15
same,cell count,[5]; [18],9420 and 8410
same,cell count,[5]; [19],9080 and 8490
same,outcome,[14],inactive
same,z-score,[7],1.07 (inactive) and 2.13 (inactive)
S=C(S)OC1CC2CC1C1CCCC21 (centres undefined),period change,[8],-0.18 h (inactive)
same,inhibition,[10],-2% (inactive)
same,fluorescence ratio (interference),[11],1 (inactive)
same,remaining activity,[2],120% (inactive)
same,fold change,[5]; [16],0.999 (inactive) and 0.847 (inactive) and 0.975 (inactive)
same,fold change,[5]; [17],0.874 and 0.927 and 0.9
same,cell count,[5]; [18],10600 and 4560 and 8830
same,cell count,[5]; [19],10600 and 5380 and 9060
same,fold fluorescence,[13],5.66 [at 187.6 µM] (inactive)
same,outcome,[14],inactive
same,z-score,[7],-0.025 (inactive) and -0.095 (inactive)
COc1cc(/C=C(\C#N)C(N)=O)cc(CSc2nc3ccccc3s2)c1O,survival,[9],114 (inactive)
same,remaining activity,[2],115% (inactive)
same,fold change,[5]; [16],0.859 (inactive) and 0.896 (inactive)
same,fold change,[5]; [17],1.08 and 1.29
same,cell count,[5]; [18],4790 and 8180
same,cell count,[5]; [19],5570 and 9130
same,fold fluorescence,[13],9.44 [at 125.8 µM] (inactive)
same,z-score,[7],5.03 (active)
